Most compounds without a hit are left out; they make up all but 3% or so of the library.
SNCA viab count – GF-AFC viability counterscreen for inhibitors of alpha-synuclein gene (SNCA) expression; Potency, µM (doses to about 57.1 µM), without a hit: at the top dose activity change, negative = cytotoxicity, actives largely listed as cytotoxic; hit rate 0.12% among 150,000; HEK-293-SNCA-luc viability, GF-AFC fluorescence, 24 h;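 further: potency means the concentration at half of the fitted maximal effect; 0% = DMSO-treated cells and -100% = medium-only wells without cells; nearly all actives have a fitted effect of over 30% in size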
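HEK-293-SNCA-luc cells (1500/well) plated 24 h, then exposed 24 h to a dilution series; GF-AFC added 30 min at 37C, fluorescence 405/540 nm; normalised to medium-only and DMSO wells, Hill fit.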
KDM5B inhibitor – Primary screen for KDM5B Histone Demethylases FDH-coupled qHTS | AID 1347165, 2019 | Potency, µM (top dose mostly 57.7 µM), actives largely listed as inhibitors | Lysine-specific demethylase 5B (Homo sapiens), Q9UGL1 | hit rate 2.6% among 220,000 | KDM5B demethylase, FDH-coupled NADH fluorescence (FDH is formaldehyde dehydrogenase); further: potency means the concentration at half of the fitted maximal effect; 0% is about no effect; nearly all actives have a fitted effect of over 70% in size
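KDM5BΔAP (200 nM final) in 50 mM HEPES pH 7.5, 0.01% Tween-20 was preincubated 10 min at RT with compound over a concentration range. Substrate mix (H3K4me3 12.5 µM, α-KG 25 µM, Fe²⁺, ascorbate, NAD⁺, FDH) was added, and NADH fluorescence change over 30 min gave dose-response curves.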
SNCA expr inh – Primary qHTS assay for inhibitors of alpha-synuclein gene (SNCA) expression. Potency, µM (highest dose often 57.2 µM), inactives show top-dose activity change, negative = inhibition, most hits filed as inhibitors. HEK-293 SNCA-luciferase knock-in, luminescence, 24 h. hit rate 0.17% among 140,000;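 further: potency means the concentration at half of the fitted maximal effect; plate controls were DMSO cells for no effect and cell-free wells for full effect; nearly all actives have a fitted effect of over 45% in size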
IP6K1 inhibitor – Primary qHTS assay for small molecule inhibitors of Inositol hexaphosphate kinase 1 (IP6K1); Inositol hexakisphosphate kinase 1 (Homo sapiens), Q92551; IP6K1 kinase, ADP-Glo luminescence, 2 h; hits give low values; activity change, % (series mostly up to about 58 µM); hit rate 0.81% among 140,000; AID 1645851, 2021; in the data active means activity change below about -25%; further: on the % scale 0 is the no-effect control and ±100 the full control effect
Target sequence (Q92551 whole entry, looked up): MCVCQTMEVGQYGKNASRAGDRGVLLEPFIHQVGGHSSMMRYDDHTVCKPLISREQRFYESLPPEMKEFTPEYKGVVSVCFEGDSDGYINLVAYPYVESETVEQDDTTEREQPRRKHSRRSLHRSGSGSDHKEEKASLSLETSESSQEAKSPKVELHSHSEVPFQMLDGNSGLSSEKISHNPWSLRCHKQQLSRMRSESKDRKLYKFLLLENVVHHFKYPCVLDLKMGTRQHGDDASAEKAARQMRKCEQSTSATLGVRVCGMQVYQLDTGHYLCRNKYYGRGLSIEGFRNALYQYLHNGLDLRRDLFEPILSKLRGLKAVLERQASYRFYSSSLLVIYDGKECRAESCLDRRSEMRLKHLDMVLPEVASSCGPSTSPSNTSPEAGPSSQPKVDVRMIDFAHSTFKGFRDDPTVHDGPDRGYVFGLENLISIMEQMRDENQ
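ADP-Glo luminescence measures ADP made by human IP6K1 during a 2 h RT reaction with ATP/IP6 (mix at 1.3 mM/130 uM); top library doses 57.5 and 19.1 uM final.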
The depositor's hits bear a star; [ ] = another dose, or the depositor's remark. Unless noted, the call rests on the fitted dose curve; in most records, active means well fitted curve in the direction sought with a large enough effect; inconclusive means small, poorly fitted or top-dose-only effect, or another doubt; inactive means no such curve, though single readings can be large; an effect the other way counts as inactive or inconclusive.

`c1nc2nc(Nc3ccc(N4CCOCC4)cc3)nc(NC3CCCCC3)c2[nH]1` gave SNCA viab count inconclusive, SNCA expr inh inconclusive and IP6K1 inhibitor -41*.
For COCCN[C@H]1C[C@@H]2c3[nH]c4ccccc4c3C[C@@H](C(=O)OC)N2[C@H](c2ccccc2)C1 the results were SNCA viab count inconclusive, KDM5B inhibitor 28µM*, SNCA expr inh inconclusive and IP6K1 inhibitor 3.
COc1ccc(F)cc1-c1ccc(CN2CCCCC2C(=O)NCc2cccs2)cc1 (stereo not given) was read as IP6K1 inhibitor -5.
`CCN1CCN(Cc2ccc(NC(=O)c3ccc(C)c(NC(=O)c4cncc(-c5cccs5)c4)c3)cc2C(F)(F)F)CC1` gave SNCA viab count inconclusive and IP6K1 inhibitor -5.
Screening Cc1ccc(-c2ccc3nnc(CNC(=O)c4ccccc4C)n3n2)cc1C returned SNCA viab count -13%, KDM5B inhibitor 28µM*, SNCA expr inh 4% and IP6K1 inhibitor -1.
For Brc1ccc(-c2ccnc3nc(-c4cccs4)nn23)cc1 the results were SNCA viab count 10%, KDM5B inhibitor 7.9µM*, SNCA expr inh 138% and IP6K1 inhibitor 1.
C#CCN(C)C(=O)CC1COc2ccc(C(=O)NCCOC)cc2N1C (stereo not given) was read as SNCA viab count -1%, KDM5B inhibitor 32µM*, SNCA expr inh -12% and IP6K1 inhibitor 8.
For CCCNC(=O)c1cccc2c1CCN2C(=O)Nc1ccc(OC)cc1 the results were SNCA viab count -10%, KDM5B inhibitor inactive, SNCA expr inh 28µM* and IP6K1 inhibitor -5.
For COc1ccccc1-c1nnc2ccc(C(=O)NCc3ccc(Cl)cc3)cn12 the results were SNCA viab count -5%, SNCA expr inh -16% and IP6K1 inhibitor 3.
`COc1ccc(C2(C(=O)NC3CCCN(c4ncccn4)C3)CC2)cc1` (stereo not given) gave SNCA viab count -1%, KDM5B inhibitor 22µM*, SNCA expr inh 32% and IP6K1 inhibitor -6.
For O=C(C1CC(=O)N(c2n[nH]c3cccc(F)c23)C1)N1CCN(c2cccc(Cl)c2)CC1 (stereo not given) the results were SNCA viab count 3%, KDM5B inhibitor inconclusive, SNCA expr inh 0% and IP6K1 inhibitor -12.
Screening COc1ccc(Nc2cc3c(cn2)CN(Cc2ccncc2)CCN3)cn1 returned SNCA viab count -11%[87.6 µM], KDM5B inhibitor inactive, SNCA expr inh -23%[87.6 µM] and IP6K1 inhibitor -9.
O=C(NCc1ccccc1F)c1cc(-c2ccc(F)cc2)c2nncn2n1 was read as SNCA viab count -7%, SNCA expr inh 8% and IP6K1 inhibitor 16.
O=C(NCc1ccccc1)c1nc2c(o1)CCN(Cc1ccc(F)cc1F)CC2 was read as SNCA viab count -9%[87.6 µM], KDM5B inhibitor inconclusive, SNCA expr inh 11%[87.6 µM] and IP6K1 inhibitor 2.
CS(=O)(=O)NC[C@H]1O[C@@H](CC(=O)N2CCN(c3ccccn3)CC2)[C@H](O)[C@@H]1O was read as SNCA viab count 2%[87.6 µM], KDM5B inhibitor 35µM*, SNCA expr inh 31%[87.6 µM] and IP6K1 inhibitor 9.
Screening COCCN1CCCCCC(O)c2cc(C(=O)N(C)Cc3ccc(N4CCCCC4)cc3)ccc21 (stereo not given) returned SNCA viab count -21%, KDM5B inhibitor 7.9µM*, SNCA expr inh -30% and IP6K1 inhibitor 5.
For CCCn1c(=O)n(CC(=O)Nc2ccc(F)cc2F)c(=O)c2c1nc(C)n2CCOC the results were KDM5B inhibitor inactive.
COc1cccc(C(=O)NC2CCN(c3ccc4nnc(-c5ccccc5)n4n3)CC2)c1 was read as IP6K1 inhibitor -1.
Screening O=C(NCc1nnc2cc(-c3nc(C4CC4)no3)ccn12)c1ccc(F)c(F)c1 returned SNCA viab count -5%, KDM5B inhibitor 28µM*, SNCA expr inh -2% and IP6K1 inhibitor 23.
For CN1C[C@H](C(=O)N2CCN(c3ccccn3)CC2)C[C@H]1c1cccc(C(F)(F)F)c1 the results were SNCA viab count -17%[87.6 µM], KDM5B inhibitor 40µM*, SNCA expr inh -1%[87.6 µM] and IP6K1 inhibitor 13.
For O=C(CCC1CCN(c2cc(NC3CC3)ncn2)CC1)NCc1ccc(F)cc1F the results were SNCA viab count -6%, KDM5B inhibitor inactive, SNCA expr inh 3.5µM* and IP6K1 inhibitor 19.

From PubChem BioAssay
